The text below walks through data of PubChem BioAssay (Tox21).

The nature of experiment [1]: qHTS assay to identify small molecule antagonists of the thyroid receptor (TR) signaling pathway - cell viability counter screen (AID 743064). Further: nearly all actives have a fitted effect of over 50% in size. Further: potency means the concentration at half of the fitted maximal effect. Summed up: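 Viability of T3-stimulated (1 nM final) GH3.TRE-Luc cells is measured by CellTiter-Fluor fluorescence after 23.5 h compound exposure at 37 °C plus 30 min reagent incubation.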
(Quantitative high-throughput screening tests each substance at several concentrations.)

Experiment [2] can be described thus: qHTS assay to identify small molecule antagonists of the thyroid receptor (TR) signaling pathway (AID 743065). Further: nearly all actives have a fitted effect of over 55% in size. Further: potency means the concentration at half of the fitted maximal effect. Summed up: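 GH3.TRE-Luc rat pituitary cells (two TREs driving luciferase) were dosed with compound, then stimulated with 1 nM T3 (final) for 23.5 h at 37 C. ONE-Glo luminescence was the read-out, with CellTiter-Fluor fluorescence as the cytotoxicity counter-screen.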

Experiment [3] deals with Estrogen receptor (Homo sapiens) (UniProt P03372). Nature of the experiment: qHTS assay to identify small molecule antagonists of the estrogen receptor alpha (ER-alpha) signaling pathway (AID 743069; active means well fitted curve in the direction sought with a large enough effect in the signal ratio in the repeat runs, not every such curve was filed as active; inconclusive means weak or mixed curves, or effect the other way; inactive means no such curve, though single readings can be large or run the other way; the % refers to the signal ratio; further: potency means the concentration at half of the fitted maximal effect). In a few lines: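 In this cell-based reporter format, GripTite HEK293 cells harbouring ER-alpha-UAS-bla were grown overnight with 2% charcoal-stripped FBS, dosed with DMSO-dissolved compounds, then challenged with 17beta-estradiol. After 18 hr at 37C, beta-lactamase activity was detected by FRET fluorescence.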
Estrogen receptor (Homo sapiens), sequence (P03372 whole entry, looked up): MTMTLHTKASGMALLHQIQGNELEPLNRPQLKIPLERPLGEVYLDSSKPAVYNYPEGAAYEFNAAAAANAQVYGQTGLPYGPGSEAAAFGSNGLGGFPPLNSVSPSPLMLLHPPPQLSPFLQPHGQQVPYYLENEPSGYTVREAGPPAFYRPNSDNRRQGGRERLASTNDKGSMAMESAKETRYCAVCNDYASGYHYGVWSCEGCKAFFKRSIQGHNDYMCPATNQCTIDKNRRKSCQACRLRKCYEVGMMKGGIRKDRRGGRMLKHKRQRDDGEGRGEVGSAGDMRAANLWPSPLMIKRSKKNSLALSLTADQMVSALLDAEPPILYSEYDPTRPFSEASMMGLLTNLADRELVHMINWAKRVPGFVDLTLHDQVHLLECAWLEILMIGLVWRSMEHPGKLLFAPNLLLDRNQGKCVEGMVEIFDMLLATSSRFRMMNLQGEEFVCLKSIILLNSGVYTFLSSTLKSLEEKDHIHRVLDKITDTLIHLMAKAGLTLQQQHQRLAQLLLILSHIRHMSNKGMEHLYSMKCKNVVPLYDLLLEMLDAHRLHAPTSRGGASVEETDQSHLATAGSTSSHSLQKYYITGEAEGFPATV

Experiment [4] is described as follows: qHTS assay to identify small molecule antagonists of the estrogen receptor alpha (ER-alpha) signaling pathway - cell viability counter screen (AID 743074; calls by dose curve; further: nearly all actives have a fitted effect of over 45% in size; further: potency means the concentration at half of the fitted maximal effect).
Experiment [5] has as its target Estrogen receptor (Homo sapiens) (UniProt P03372). Nature of the experiment: qHTS assay to identify small molecule agonists of the estrogen receptor alpha (ER-alpha) signaling pathway (AID 743075; calls by dose curve; further: potency means the concentration at half of the fitted maximal effect).
A short description of experiment [6]: qHTS assay to identify small molecule antagonists of the estrogen receptor alpha (ER-alpha) signaling pathway using the BG1 cell line - cell viability counter screen (AID 743081).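 Further: compound given together with 17beta-estradiol as the ER stimulus; nearly all actives have a fitted effect of over 45% in size.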 Further: potency means the concentration at half of the fitted maximal effect.
In experiment [7] the target is Aromatase (Homo sapiens) (UniProt P11511). Briefly: qHTS assay to identify aromatase inhibitors (AID 743083). Further: nearly all actives have a fitted effect of over 55% in size. Further: potency means the concentration at half of the fitted maximal effect.
Aromatase (Homo sapiens), sequence (P11511 whole entry, looked up): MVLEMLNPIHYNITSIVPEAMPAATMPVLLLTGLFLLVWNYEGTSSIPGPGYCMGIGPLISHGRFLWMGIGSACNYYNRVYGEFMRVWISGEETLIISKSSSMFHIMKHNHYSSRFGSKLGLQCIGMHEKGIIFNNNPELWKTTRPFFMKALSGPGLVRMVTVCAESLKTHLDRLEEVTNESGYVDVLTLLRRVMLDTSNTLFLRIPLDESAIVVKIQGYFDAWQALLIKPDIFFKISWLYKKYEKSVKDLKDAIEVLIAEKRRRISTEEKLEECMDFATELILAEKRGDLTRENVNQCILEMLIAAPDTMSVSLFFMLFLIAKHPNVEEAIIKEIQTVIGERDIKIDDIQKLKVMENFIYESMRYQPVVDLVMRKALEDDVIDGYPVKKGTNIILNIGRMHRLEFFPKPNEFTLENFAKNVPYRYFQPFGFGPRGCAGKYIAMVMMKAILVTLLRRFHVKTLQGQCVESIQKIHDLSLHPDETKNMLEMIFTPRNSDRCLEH
Experiment [8] in a line: qHTS assay to identify aromatase inhibitors - cell viability counter screen (AID 743084).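 Further: cells stimulated with testosterone during compound exposure; nearly all actives have a fitted effect of over 55% in size.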 Further: potency means the concentration at half of the fitted maximal effect.
Experiment [9] concerns the target Aryl hydrocarbon receptor (Homo sapiens) (UniProt P35869). Briefly: qHTS assay to identify small molecule that activate the aryl hydrocarbon receptor (AhR) signaling pathway (AID 743085). Further: nearly all actives have a fitted effect of over 15% in size. Further: potency means the concentration at half of the fitted maximal effect.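 On activation: HG2L7.5c1 human HepG2 liver cells with stably integrated DRE-driven firefly reporter.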 In a few lines:
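A multiplexed format paired cell viability (CellTiter-Fluor fluorescence) with AhR-dependent luciferase output (ONE-Glo luminescence) in the same wells of HepG2 DRE-luc cells after 24 h compound exposure at 37C.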

A short description of experiment [10]: qHTS assay to identify small molecule that activate the aryl hydrocarbon receptor (AhR) signaling pathway - cell viability counter screen (AID 743086). Further: nearly all actives have a fitted effect of over 45% in size. Further: potency means the concentration at half of the fitted maximal effect. In a few lines:
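HepG2-AhR-luc (HG2L7.5c1) cells, 4000/well, treated 24 h at 37 C with compound; viability measured as CellTiter-Fluor fluorescence after 30 min in the same wells as the luciferase read.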

Experiment [11] can be described thus: qHTS assay to identify small molecule antagonists of the peroxisome proliferator-activated receptor gamma (PPARg) signaling pathway - cell viability counter screen (AID 743194). Further: nearly all actives have a fitted effect of over 55% in size. Further: potency means the concentration at half of the fitted maximal effect. The conditions noted are these: Potency: co-treated with 50 nM rosiglitazone unless noted. In a few lines:
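Cytotoxicity counter screen in PPARg-bla HEK293H cells, same wells as reporter assay. Compounds plus 50 nM rosiglitazone (final) for 17 h at 37 C, then viability read by CellTiter-Glo luminescence.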

Experiment [12] in a line: qHTS assay for small molecule agonists of the antioxidant response element (ARE) signaling pathway - cell viability counter screen (AID 743203; calls by dose curve; further: nearly all actives have a fitted effect of over 55% in size; further: potency means the concentration at half of the fitted maximal effect). Summed up: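 ATP content via CellTiter-Glo luminescence served as the viability measure. Cells: ARE-bla HepG2, 2,000 per well. Exposure: 16 hrs, 37C/5% CO2.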
Experiment [13] is described as follows: qHTS assay for small molecule activators of the heat shock response signaling pathway - cell viability counter screen (AID 743209). Further: nearly all actives have a fitted effect of over 50% in size. Further: potency means the concentration at half of the fitted maximal effect. In a few lines:
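Compounds dissolved in DMSO were added to overnight-plated HSE-bla HeLa cells and left 5 h at 37 C. Cell viability was quantified by luminescence using CellTiter-Glo.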

Experiment [14] relates to thyroid hormone receptor (rat, GH3 cells). Briefly: qHTS assay to identify small molecule agonists of the thyroid receptor (TR) signaling pathway (AID 743066; calls by dose curve).
A short description of experiment [15]: qHTS assay for small molecule agonists of the antioxidant response element (ARE) signaling pathway (AID 743202; active means well fitted activation curve with a large enough effect in the signal ratio in the repeat runs, not every such curve was filed as active; inconclusive means weak or mixed curves, or effect the other way; inactive means no such curve, though single readings can be large or run the other way; the % refers to the signal ratio; further: potency means the concentration at half of the fitted maximal effect). In a few lines:
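HepG2 ARE-bla cells; 16 h treatment at 37 C; FRET-based beta-lactamase fluorescence read after 2 h substrate incubation at room temperature.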

Experiment [16] can be described thus: qHTS assay for small molecule activators of the heat shock response signaling pathway (AID 743210; active means well fitted activation curve with a large enough effect in the signal ratio in the repeat runs, with a control signal flat, not every such curve was filed as active; inconclusive means weak or mixed curves; the % refers to the signal ratio;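 further: HeLa cells with beta-lactamase reporter driven by heat shock elements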). In a few lines: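 Following overnight attachment, HSE-bla HeLa cells received test compounds for 5 h at 37 C; beta-lactamase activity was then detected via FRET substrate fluorescence.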
Experiment [17] concerns the target Peroxisome proliferator-activated receptor gamma (Homo sapiens) (UniProt P37231). Briefly: qHTS assay to identify small molecule agonists of the peroxisome proliferator-activated receptor gamma (PPARg) signaling pathway (AID 743094; active means well fitted activation curve with a large enough effect in the signal ratio in the repeat runs, not every such curve was filed as active; inconclusive means weak or mixed curves, or effect the other way; inactive means no such curve, though single readings can be large or run the other way; the % refers to the signal ratio). Summed up:
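Agonism was assessed in a beta-lactamase reporter system, HEK293H cells with a stably integrated UAS-bla construct under PPARg control; the 17 h treatment at 37C preceded a 1 h room-temperature FRET substrate read.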

Experiment [18] has the same target. Briefly: qHTS assay to identify small molecule antagonists of the peroxisome proliferator-activated receptor gamma (PPARg) signaling pathway (AID 743191; calls by dose curve; further: nearly all actives have a fitted effect of over 30% in size). In a few lines: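 GeneBLAzer PPARg UAS-bla HEK293H cells, 5 h post-plating, exposed to compounds 17 h at 37C. LiveBLAzer B/G FRET substrate added for 1 h at room temperature; beta-lactamase reporter read by fluorescence intensity.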

Experiment [19] concerns the target Estrogen receptor (Homo sapiens) (UniProt P03372). Nature of the experiment: qHTS assay to identify small molecule agonists of the estrogen receptor alpha (ER-alpha) signaling pathway using the BG1 cell line (AID 743079). Further: nearly all actives have a fitted effect of over 20% in size. The conditions noted are these: BG1Luc4E2 cells, ERE-luciferase agonist, 22 h; activation: at 70.3 µM (top of the series) unless noted.
Experiment [20] can be described thus: qHTS assay to identify small molecule antagonists of the estrogen receptor alpha (ER-alpha) signaling pathway using the BG1 cell line (AID 743080; calls by dose curve;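 further: BG1 cells stimulated with 17beta-estradiol alongside compound; nearly all actives have a fitted effect of over 25% in size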). In a few lines:
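After 5 days in phenol-red-free 10% charcoal-stripped FBS medium, BG1-Luc-4E2 cells were seeded, left 24 h at 37 C, co-treated with compounds and 17beta-estradiol for 21.5 h, then assayed for viability and luciferase.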

“And” between values parts separate entries of the source, which are not always exact repeats. Equal values may be shown once. A structure can be active in one record and inactive in another. The source made the active and inactive calls. Unless noted, the call rests on the fitted dose curve; in most records, active means well fitted curve in the direction sought with a large enough effect in the repeat runs; inconclusive means weak or mixed curves; inactive means no such curve, though single readings can be large; an effect the other way counts as inactive or inconclusive.

Aryl hydrocarbon receptor (Homo sapiens), sequence (P35869 whole entry, looked up): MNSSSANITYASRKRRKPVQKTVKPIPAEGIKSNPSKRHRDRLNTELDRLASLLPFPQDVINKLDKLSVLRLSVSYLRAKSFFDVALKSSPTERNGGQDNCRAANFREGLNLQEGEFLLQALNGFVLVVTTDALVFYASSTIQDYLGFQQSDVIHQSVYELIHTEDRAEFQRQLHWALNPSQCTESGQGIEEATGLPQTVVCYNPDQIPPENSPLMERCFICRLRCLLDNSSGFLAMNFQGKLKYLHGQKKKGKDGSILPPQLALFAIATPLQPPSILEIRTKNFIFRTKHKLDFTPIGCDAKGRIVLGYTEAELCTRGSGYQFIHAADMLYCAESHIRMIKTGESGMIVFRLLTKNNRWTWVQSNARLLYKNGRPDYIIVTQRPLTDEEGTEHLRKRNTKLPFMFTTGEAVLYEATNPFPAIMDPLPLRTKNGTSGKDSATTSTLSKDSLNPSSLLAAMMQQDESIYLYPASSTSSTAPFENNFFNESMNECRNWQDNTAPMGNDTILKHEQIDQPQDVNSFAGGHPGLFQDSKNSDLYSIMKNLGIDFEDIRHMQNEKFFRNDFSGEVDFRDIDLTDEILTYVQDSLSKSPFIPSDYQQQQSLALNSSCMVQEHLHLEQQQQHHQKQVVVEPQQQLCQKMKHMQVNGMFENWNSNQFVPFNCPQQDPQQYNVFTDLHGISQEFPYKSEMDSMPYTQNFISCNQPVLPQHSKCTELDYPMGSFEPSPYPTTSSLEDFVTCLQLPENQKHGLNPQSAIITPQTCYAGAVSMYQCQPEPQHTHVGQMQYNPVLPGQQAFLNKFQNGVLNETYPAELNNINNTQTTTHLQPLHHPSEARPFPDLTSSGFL
Peroxisome proliferator-activated receptor gamma (Homo sapiens), sequence (P37231 whole entry, looked up): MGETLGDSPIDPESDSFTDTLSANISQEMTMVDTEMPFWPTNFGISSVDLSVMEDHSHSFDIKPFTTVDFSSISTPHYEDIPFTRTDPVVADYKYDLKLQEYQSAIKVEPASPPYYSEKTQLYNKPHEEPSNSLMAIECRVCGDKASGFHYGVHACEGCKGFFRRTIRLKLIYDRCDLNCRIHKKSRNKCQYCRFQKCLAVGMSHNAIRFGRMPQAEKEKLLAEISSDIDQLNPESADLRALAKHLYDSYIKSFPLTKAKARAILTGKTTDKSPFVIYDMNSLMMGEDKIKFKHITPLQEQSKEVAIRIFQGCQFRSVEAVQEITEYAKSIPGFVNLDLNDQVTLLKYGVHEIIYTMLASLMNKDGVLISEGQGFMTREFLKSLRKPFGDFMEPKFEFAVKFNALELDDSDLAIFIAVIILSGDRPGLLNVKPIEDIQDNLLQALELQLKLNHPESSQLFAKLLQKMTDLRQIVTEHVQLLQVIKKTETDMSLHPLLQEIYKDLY

Take `CCC[CH2][Sn]([Cl])([Cl])[CH2]CCC`: the Potency is 34.4 nM (active) in experiment [1]; 49.2 nM (active) and 10.9 nM (active) in experiment [2]; 786 nM [inconclusive] (active) and 692 nM [inconclusive] (active) in [3]; 6.24 µM (active) and 2.75 µM (active) in [4]; 44.2 µM [inconclusive] (active) and 43.6 µM [inconclusive] (active) in experiment [5]; 2.46 µM (active) and 770 nM (active) in experiment [6]. The Potency in experiment [7] is 694 nM (active) and 172 nM (active); in [8], 1.39 µM (active) and 686 nM (active); in [10] it was 1.39 µM (active) and 486 nM (active); in [11] it was 882 nM (active) and 43.6 nM (active); in [12], 276 nM (active) and 34.4 nM (active); in [13], 54.9 nM (active). Moreover, the Potency result in [9] is “inactive”.
On to `CN(C)c1ccccc1`, for which the Potency entry in [1], in [2], in [14], in [6], in [10] and in experiment [11] was “inactive” throughout. The Potency result in [15], in [12], in experiment [13] and in experiment [16] was “inactive” each time.
Consider `CC(C)(O)C#N`, for which the Potency result in [1], in experiment [4], in [6], in experiment [7], in [8] and in experiment [9] was “inactive” in each case. The Potency result in experiment [10], in [17], in experiment [11], in experiment [15], in experiment [12] and in [13] was “inactive” throughout. Further, the Potency entry in experiment [16] was “inactive”.
For the molecule `O=[N+]([O-])c1ccc(Nc2ccccc2)cc1`, the Potency is 48600 nM (active) in [1]; 48.9 µM (active) and 30.6 µM (active) in experiment [2]; 48.9 µM (active) and 27.3 µM (active) in experiment [6]; 30.6 µM (active) in [7]; 30.9 µM (active) and 27.3 µM (active) in experiment [8]; 24.5 µM (active) and 24.3 µM (active) in experiment [10]. Besides, the Potency is 34.4 µM (active) in [12]; “inactive and 27.5 µM (active)” in experiment [13]. Besides, the Potency entry in [14], in experiment [5], in experiment [9] and in experiment [16] was “inactive” throughout.
In the case of `[CH3][Sn]([Cl])([Cl])[Cl]`, the Potency entry in experiment [1], in experiment [4], in experiment [6], in experiment [7], in experiment [8] and in experiment [9] was “inactive” in each case. Further, the Potency result in [10], in [17], in experiment [18], in [11], in experiment [15] and in [12] was “inactive” throughout. The Potency result in experiment [13] and in [16] was “inactive” throughout.
For `CC(O)CN(CC(C)O)CC(C)O` (centres undefined), the Potency result in experiment [1], in experiment [2], in experiment [14], in experiment [4], in experiment [6] and in experiment [7] was “inactive” throughout. For the same molecule, the Potency result in [8], in experiment [10], in experiment [11], in experiment [15], in [12] and in experiment [13] was “inactive” each time. The Potency result in [16] is “inactive”.
Turning to `Cc1ccc(N=CN(C)C=Nc2ccc(C)cc2C)c(C)c1`, the Potency entry in experiment [1] was “inactive and 48.5 µM (active)”; in [9] it was “inactive and 48.8 µM (active)”. The Potency entry in experiment [14], in experiment [3], in experiment [4], in experiment [5], in experiment [19] and in experiment [20] was “inactive” each time. Moreover, the Potency result in experiment [6], in experiment [7], in [8], in experiment [10], in experiment [17] and in experiment [18] was “inactive” throughout. The Potency entry in experiment [15], in [12], in [13] and in experiment [16] was “inactive” throughout.
In the case of `CC(C)(c1ccc(OCC2CO2)cc1)c1ccc(OCC2CO2)cc1` (centres undefined), the Potency in [2] is 55.2 µM (active) and 54.5 µM (active); in [11] it was 55.7 µM (active); in experiment [15] it was 61.1 µM (active). In addition, the Potency result in [14], in experiment [3], in experiment [4], in [5], in [19] and in experiment [20] was “inactive” throughout. Moreover, the Potency result in experiment [6], in experiment [7], in [8], in [9], in [10] and in [12] was “inactive” throughout. Moreover, the Potency result in experiment [13] was “inactive”.
Regarding `N#CCCCCC#N`, the Potency entry in experiment [2], in [14], in experiment [4], in experiment [6], in [7] and in experiment [8] was “inactive” throughout. The Potency result in experiment [9], in experiment [10], in [17], in [18], in experiment [11] and in experiment [15] was “inactive” throughout. Moreover, the Potency entry in experiment [12], in experiment [13] and in experiment [16] was “inactive” in each case.
As for `CCCCSP(=O)(SCCCC)SCCCC`, the Potency result in experiment [2], in experiment [14], in experiment [4], in experiment [6], in [7] and in experiment [8] was “inactive” each time. Moreover, the Potency result in experiment [9], in experiment [10], in experiment [17], in [11], in [15] and in experiment [12] was “inactive” throughout. Further, the Potency result in experiment [13] and in experiment [16] was “inactive” in each case.
On to `Cl`, for which the Potency entry in experiment [1], in experiment [2], in experiment [14], in experiment [4], in experiment [6] and in [7] was “inactive” each time. Besides, the Potency entry in [8], in experiment [9], in [10], in experiment [11], in experiment [15] and in experiment [12] was “inactive” each time. Besides, the Potency result in experiment [13] and in experiment [16] was “inactive” in each case.
For `C[N+](C)(C)CC(=O)[O-]`, the Potency entry in experiment [1], in experiment [14], in [3], in experiment [4], in [5] and in experiment [19] was “inactive” throughout. The Potency entry in [20], in experiment [6], in experiment [7], in experiment [8], in experiment [9] and in experiment [10] was “inactive” throughout. In addition, the Potency entry in experiment [17], in [11], in [15], in [12] and in experiment [13] was “inactive” each time.
Regarding `Oc1ccc(Cl)cc1Cc1ccccc1`, the Potency is 48.6 µM (active) and 36.7 µM (active) in experiment [1]; 54.5 µM (active) and 43.3 µM (active) in experiment [2]; “inactive and 49 µM (active) and 12.4 µM (active)” in [4]; 27.3 µM (active) and 30.9 µM (active) in [7]; “inactive and 30.6 µM (active) and 49.2 µM (active)” in [8]; 68.6 µM (active) and 55.1 µM (active) in [12]. Besides, the Potency in [13] is 54.9 µM (active) and 45.4 µM (active) and inactive. Further, the Potency result in experiment [14], in experiment [6], in experiment [9], in experiment [10] and in experiment [17] was “inactive” in each case.
Consider `Nc1ccc([N+](=O)[O-])cc1N`, for which the Potency in [1] was 24.3 µM (active) and 43.3 µM (active); in experiment [2], 48.5 µM (active) and 48.6 µM (active); in [8], 30.6 µM (active); in experiment [9], 61.1 µM (active); in experiment [10] it was 27.3 µM (active) and 30.6 µM (active); in [15], 0.968 µM (active). Further, the Potency entry in experiment [14], in experiment [7], in [17], in [18], in experiment [11] and in [12] was “inactive” each time. The Potency entry in experiment [13] was “inactive”.
